Results on ten compounds are retold here after publication PMC5540273 (PLoS ONE, 2017).

Some test systems named below: CDK4-cyclinD1; CDK4-cyclinD3; CDK4; CDK5; CDK7; CDK8; CDK9; CDKL1; CDKL2; CDKL3; CDKL5; CHEK1; CHEK2; CIT; CLK1; CLK2; CLK3; CLK4; CSF1R-autoinhibited; CSF1R.
Conditions in all cases: concentration: 1 μM, replicates: in singlicate; n = 1
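Note: KINOMEscan kinase panel screen.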

For `CC(C)c1cc(-c2ccc3c(N)n[nH]c3c2)nc(N)n1` [GSK2250882], the “%Inh” value in the test on CDK4-cyclinD1 came out at 0%; in the test on CDK4-cyclinD3, 0%; in the test with CDK4 it was 0%; with CDK5, 0%; in the test on CDK7 it was 0%; with CDK8, 20%. Further, the “%Inh” value in the test with CDK9 was found to be 0%; with CDKL1, 23%; in the test on CDKL2, 20%; in the test on CDKL3 it was 0%; in the test on CDKL5, 0%; in the test with CHEK1, 0%. Besides, the “%Inh” value was found to be 84% in the test with CHEK2; 5% in the test with CIT; 59% in the test on CLK1; 21% in the test with CLK2; 0% in the test with CLK3; 62% with CLK4. The figures for the “%Inh” value with CSF1R-autoinhibited and with CSF1R were 6% and 5%, respectively.
For `Cn1cncc1-c1cc2c(Nc3ccc(OCc4ccccc4)cc3)ncnc2cn1` [GW281179], the “%Inh” value in the test on CDK4-cyclinD1 stood at 0%; with CDK4-cyclinD3, 4%; in the test with CDK4, 0%; with CDK5 it was 0%; in the test on CDK7, 0%; with CDK8, 17%. Besides, the “%Inh” value turned out to be 0% in the test with CDK9; 100% in the test on CDKL1; 21% with CDKL2; 0% with CDKL3; 1% in the test with CDKL5; 2% in the test with CHEK1. In addition, the “%Inh” value was found to be 0% in the test on CHEK2; 6% with CIT; 17% with CLK1; 0% with CLK2; 0% in the test on CLK3; 14% in the test on CLK4. The “%Inh” value with CSF1R-autoinhibited and with CSF1R was 0% in each case.
Consider `COc1cccc(C2=C(Nc3cc(Cl)c(O)c(Cl)c3)C(=O)NC2=O)c1` [SB-390767], for which the “%Inh” value with CDK4-cyclinD1 is 0%; in the test with CDK4-cyclinD3 it was 0%; in the test on CDK4, 0%; with CDK5, 5%; in the test on CDK7, 0%; with CDK8, 0%. Also, the “%Inh” value stood at 0% in the test with CDK9; 1% in the test on CDKL1; 20% in the test on CDKL2; 0% in the test on CDKL3; 0% with CDKL5; 100% in the test on CHEK1. For the same compound, the “%Inh” value is 0% with CHEK2; 7% in the test with CIT; 46% in the test with CLK1; 0% with CLK2; 14% with CLK3; 15% with CLK4. The “%Inh” value with CSF1R-autoinhibited and with CSF1R was 0% in each case.
Consider `Fc1ccc(-c2nc[nH]c2-c2ccncc2)cc1` [SB-217360], for which the “%Inh” value in the test with CDK4-cyclinD1 came out at 0%; in the test with CDK4-cyclinD3, 0%; in the test on CDK4, 15%; with CDK5, 0%; with CDK7, 0%; in the test on CDK8, 38%. The “%Inh” value in the test on CDK9 was determined as 0%; in the test on CDKL1, 12%; with CDKL2, 16%; with CDKL3 it was 2%; with CDKL5, 2%; with CHEK1, 0%. For the same compound, the “%Inh” value in the test on CHEK2 stood at 16%; with CIT it was 93.7%; in the test with CLK1, 5%; in the test on CLK2, 10%; with CLK3 it was 10%; with CLK4 it was 0%. Moreover, the “%Inh” value with CSF1R-autoinhibited and in the test with CSF1R was 0% in each case.
As to `COC(=O)c1cccc(NC(=O)NC2CCN(c3ccnc(Nc4ccc(F)cc4)n3)C2)c1` (centres unmarked) [GSK1379725], the “%Inh” value stood at 0% in the test with CDK4-cyclinD1; 0% in the test with CDK4-cyclinD3; 6% in the test with CDK4; 0% in the test on CDK5; 0% in the test on CDK7; 41% in the test with CDK8. Moreover, the “%Inh” value was 0% with CDK9; 0% in the test on CDKL1; 82% in the test with CDKL2; 0% with CDKL3; 7% in the test on CDKL5; 0% with CHEK1. The “%Inh” value with CHEK2 is 0%; in the test with CIT, 12%; with CLK1 it was 10%; in the test on CLK2, 0%; in the test on CLK3, 0%; in the test on CLK4 it was 10%. The entries for the “%Inh” value in the test on CSF1R-autoinhibited and in the test with CSF1R were 0% and 2%, respectively.
On to `CC(=O)c1c(C)c2cnc(Nc3ccn(C)n3)nc2n(C2CCCC2)c1=O`, for which the “%Inh” value in the test with CDK4-cyclinD1 amounted to 99.6%; with CDK4-cyclinD3 it was 98.4%; in the test on CDK4, 19%; in the test with CDK5, 0%; in the test with CDK7 it was 0%; in the test on CDK8, 0%. Further, the “%Inh” value with CDK9 was 18%; in the test on CDKL1, 0%; with CDKL2 it was 0%; in the test with CDKL3, 0%; in the test with CDKL5 it was 0%; with CHEK1, 0%. The “%Inh” value with CHEK2 was found to be 0%; with CIT it was 4%; in the test with CLK1 it was 19%; in the test on CLK2 it was 16%; in the test on CLK3, 0%; in the test with CLK4 it was 9%. The results for the “%Inh” value in the test on CSF1R-autoinhibited and in the test on CSF1R were 12% and 0%, respectively.
`CN1c2ccc(-c3ccc(C(N)=O)cc3)cc2-c2[nH]ncc2S1(=O)=O`: the “%Inh” value with CDK4-cyclinD1 came out at 27%; with CDK4-cyclinD3, 0%; with CDK4, 0%; in the test on CDK5 it was 0%; in the test on CDK7 it was 0%; in the test on CDK8 it was 28%. In addition, the “%Inh” value in the test with CDK9 is 0%; with CDKL1, 22%; with CDKL2, 31%; in the test with CDKL3, 0%; in the test on CDKL5, 0%; in the test on CHEK1 it was 0%. The “%Inh” value with CHEK2 amounted to 49%; with CIT, 0%; in the test on CLK1, 25%; in the test on CLK2 it was 70%; in the test on CLK3 it was 0%; with CLK4, 15%. The “%Inh” value with CSF1R-autoinhibited worked out at 17%; in the test with CSF1R, 0%.
`Cc1ccc(NC(=O)Nc2ccc(Cl)c(C(F)(F)F)c2)cc1-c1ccc(C(=O)Nc2ccncc2)cc1` [GSK1398470]: the “%Inh” value in the test with CDK4-cyclinD1 is given as 0%; with CDK4-cyclinD3, 0%; in the test with CDK4, 0%; with CDK5, 0%; with CDK7, 0%; with CDK8, 36%. The “%Inh” value with CDK9 stood at 0%; in the test on CDKL1, 86%; in the test on CDKL2, 34%; in the test on CDKL3 it was 0%; in the test with CDKL5 it was 6%; in the test on CHEK1 it was 0%. In addition, the “%Inh” value in the test on CHEK2 was determined as 0%; with CIT, 90.6%; in the test on CLK1, 14%; in the test with CLK2, 3%; with CLK3, 0%; with CLK4 it was 24%. In addition, the “%Inh” value is reported as 0% with CSF1R-autoinhibited and 30% in the test with CSF1R.
`CCCCc1nn2ncccc2c1-c1ccnc(NC2CC2)n1` [GW684374]: the “%Inh” value is 0% with CDK4-cyclinD1; 12% with CDK4-cyclinD3; 21% in the test with CDK4; 0% in the test on CDK5; 0% in the test with CDK7; 0% with CDK8. Moreover, the “%Inh” value was 0% in the test on CDK9; 0% in the test with CDKL1; 15% with CDKL2; 0% in the test on CDKL3; 0% with CDKL5; 0% in the test with CHEK1. Moreover, the “%Inh” value with CHEK2 is 3%; in the test on CIT, 25%; with CLK1 it was 40%; in the test with CLK2, 26%; in the test on CLK3, 90.7%; in the test with CLK4, 0%. Also, the “%Inh” value is recorded as 0% in the test on CSF1R-autoinhibited and 7% with CSF1R.
On to `Fc1ccc(-c2nn3cccc(F)c3c2-c2ccncc2)cc1` [GW475620], for which the “%Inh” value in the test with CDK4-cyclinD1 came to 1%; with CDK4-cyclinD3, 0%; with CDK4 it was 24%; in the test on CDK5 it was 17%; with CDK7, 0%; in the test with CDK8, 15%. The “%Inh” value turned out to be 0% in the test with CDK9; 0% in the test on CDKL1; 14% in the test on CDKL2; 0% in the test on CDKL3; 0% in the test on CDKL5; 0% in the test with CHEK1. Besides, the “%Inh” value in the test with CHEK2 was found to be 0%; in the test with CIT, 96.3%; with CLK1, 22%; in the test with CLK2, 0%; in the test with CLK3, 6%; with CLK4, 26%. Moreover, the “%Inh” value with CSF1R-autoinhibited and with CSF1R was 0% each time.
